# Source: PubChem BioAssay (NCATS)
# Inconclusive results are not listed. The source made the active and inactive calls. The call rests on the fitted dose curve; in most records, active means well fitted inhibition curve with a large enough effect; inconclusive means small, poorly fitted or top-dose-only effect; inactive means flat fitted curve, though single readings scatter.
# Assay: qHTS to identify inhibitors of the type 1 interferon - major histocompatibility complex class I in skeletal muscle: primary screen against the NCATS LOPAC collection (AID 1347405);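 further: lytic HiBiT luminescence reporting HLA-B protein level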
# Settings: iHSKM muscle cells, IFN-b-induced MHC-I HiBiT luminescence, 24 h; series mostly up to 45.9 µM; activity change, negative = inhibition: at the top concentration
# Method in brief: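 After 24 h at 37 C with compounds (7-point, 1:4.3 dilutions, 46 uM top final) plus 4 ng/ml IFN-beta, luminescence from lytic HiBiT detection was measured. HLA-B*08:01 in C25cl48 myoblasts carried an endogenous C-terminal HiBiT tag; medium lacked dexamethasone.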
# On the % scale 0 is the no-effect control and ±100 the full control effect; potency means the concentration at half of the fitted maximal effect.
SMILES,"activity change, negative = inhibition",Potency
CN1CC[C@@]2(C)c3cc(OC(=O)Nc4ccccc4)ccc3N(C)[C@@H]12,-22.1% (inactive),–
C[N+]1(C)CCN(c2ccccc2)CC1,-0.028% (inactive),–
OC1CCCCC1N1CCC(c2ccccc2)CC1 (centres undefined),3.7% (inactive),–
CN1C2CCC1CC(OC(c1ccccc1)c1ccccc1N)C2 (centres undefined),-7.18% (inactive),–
N[C@@]1(C(=O)O)CC[C@@H](C(=O)O)C1,-2.12% (inactive),–
NNC(=O)c1ccc(O)cc1,-10.2% (inactive),–
C#CCN[C@H](C)Cc1ccccc1,2.36% (inactive),–
C[N+](C)(C)CC#CCOC(=O)Nc1cccc(Cl)c1,3.21% (inactive),–
Oc1ccc2c3c1O[C@H]1c4oc5ccccc5c4C[C@@]4(O)C(C2)N(CC2CC2)CCC314 (some centres undefined),-5.28% (inactive),–
C[C@@H]1O[C@@H](O[C@H]2C[C@@H](O)[C@]3(CO)[C@@H]4C(CC[C@]3(O)C2)[C@@]2(O)CC[C@H]([C@@H]3COC(=O)C3)[C@@]2(C)C[C@H]4O)[C@H](O)[C@H](O)[C@H]1O (some centres undefined),–,1.12 µM (active)
CP(=O)(O)C1=CCNCC1,5.69% (inactive),–
NC(=O)CI,-16.4% (inactive),–
Cc1c2ccncc2c(C)c2c1[nH]c1ccccc12,–,7.08 µM (active)
NCCc1ccc(S(=O)(=O)F)cc1,5.21% (inactive),–
NCCc1c[nH]c2ccc(C(N)=O)cc12,-2.24% (inactive),–
CC1(C(=O)O)C2CCC(O2)C1(C)C(=O)O (centres undefined),–,12.6 µM (active)
COc1ccc2c(c1)C13CCCCC1C(C2)N(C)CC3 (centres undefined),-5.62% (inactive),–
CCOC(=O)c1ncn2c1[C@@H]1CCCN1C(=O)c1cc(OC)ccc1-2,-1.58% (inactive),–
O=S1(=O)N(CCN2CC=C(c3c[nH]c4cc(F)ccc34)CC2)c2cccc3c2N1CCC3,-10% (inactive),–
COc1ccc(CNC(=O)/C=C/c2ccc3[nH]cc(CCN(C)C)c3c2)cc1,-22.1% (inactive),–

SMILES,"activity change, negative = inhibition",Potency
CCCN(CCC)CCc1ccc(O)c(O)c1,-8.32% (inactive),–
OCc1cnc[nH]1,0.691% (inactive),–
CC(N)c1cccc(Cl)c1Cl (centres undefined),2.93% (inactive),–
CNc1ccc2oc(C[C@H]3O[C@@]4(CC[C@H]3C)O[C@H]([C@H](C)C(=O)c3ccc[nH]3)[C@H](C)C[C@H]4C)nc2c1C(=O)O,–,3.98 µM (active)
NCC(CP(=O)(O)O)c1ccc(Cl)cc1 (centres undefined),-11% (inactive),–
C[C@H](Cc1ccc2c(c1)OC(C(=O)O)(C(=O)O)O2)NC[C@H](O)c1cccc(Cl)c1,6.57% (inactive),–
O=[N+]([O-])/C=C/c1ccc2c(c1)OCO2,–,7.08 µM (active)
CCCN(CCC)[C@H]1CCc2c(F)ccc(O)c2C1,1.47% (inactive),–
NC(=O)COc1c(F)cc(SCCNS(=O)(=O)c2ccccc2)cc1F,-15.8% (inactive),–
C[N+]1(C)C2CCC1CC(OC(=O)c1c[nH]c3ccccc13)C2 (centres undefined),-0.653% (inactive),–
C=CCN1CCC23c4c5ccc(O)c4O[C@H]2C(=O)CC[C@@]3(O)C1C5 (some centres undefined),-3.79% (inactive),–
NCCCP(=O)(O)O,8.8% (inactive),–
C[N+]1(C)CCOC(O)(c2ccc(-c3ccc(C4(O)C[N+](C)(C)CCO4)cc3)cc2)C1 (centres undefined),-6.65% (inactive),–
CCCC[N+]1(C)C2CC(OC(=O)[C@H](CO)c3ccccc3)CC1C1OC12 (some centres undefined),3.85% (inactive),–
CCCN1CCC[C@@H](c2cccc(O)c2)C1,2.99% (inactive),–
C=CCN1C[C@@H](C)N([C@H](c2ccc(C(=O)N(CC)CC)cc2)c2cccc(OC)c2)C[C@@H]1C,-9.38% (inactive),–
NC(N)=NOCC[C@H](N)C(=O)O,-8.89% (inactive),–
CC(C)(C)c1o[nH]c(=O)c1CC(N)C(=O)O (centres undefined),-9.76% (inactive),–
COc1ccc2c(c1O)-c1cccc3c1[C@@H](C2)N(C)CC3,-3.98% (inactive),–
